About 83,000 compounds went through this panel and 20% of them were active in at least one assay; those are over-represented in the sample as a whole.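 Plates (96-well) were seeded with cells, treated with compound at one concentration, and incubated for 48 hours before percent growth was determined.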 Unmarked numbers belong to inactive results. Active and inactive are the calls of the source. The calls were made as follows: active = growth percent below 10; inactive = the rest.

Holding throughout (assay): NCI-60 one-dose screen, 48 h (100 = growth as untreated, 0 = no growth, -100 = all killed)
Common to all, as to settings: 10 µM unless noted

Assay [1] relates to NCI-H23 lung.
The subject of assay [2] is NCI-H226 lung.
For assay [3], the system named is NCI-H322M lung.
Assay [4] relates to HOP-62 NSCLC.
Assay [5] concerns NCI-H460 lung.
In assay [6] the test system is HOP-92 NSCLC.
Assay [7] relates to NCI-H522 lung.
Assay [8] relates to A549/ATCC NSCLC.
In assay [9] the test system is 786-0 renal.
For assay [10], the system named is COLO 205 colon.
Assay [11] has as its system DU-145 prostate.
Assay [12] relates to MALME-3M melanoma.
For assay [13], the system named is MDA-MB-231 breast.
Assay [14] concerns RXF 393 renal.
The test system of assay [15] is SF-268 CNS.
Assay [16] deals with SF-295 CNS.
Assay [17] concerns SF-539 CNS.
For assay [18], the system named is UACC-257 melanoma.
Assay [19] has as its system M14 melanoma.

On to `C=C1C(=O)O[C@H]2[C@H]1CC/C(COC(=O)c1ccc(Cl)nc1)=C\CC[C@@]1(C)O[C@@H]21`, for which the growth is 47.5% in [1]; -9.06% (active) in [2]; 68.4% in assay [3]; 57.1% in [4]; 56.1% in [5]; -40.1% (active) in assay [6]. Further, the growth in assay [7] was -83.7% (active); in assay [8], 39.7%; in assay [9] it was 9.88% (active); in [10], -73.3% (active); in assay [11], 12.4%; in [12], -51% (active). Besides, the growth in assay [13] is -2.63% (active); in assay [14], -73.1% (active); in assay [15] it was 56.9%; in [16], 74.9%; in assay [17] it was -34.5% (active); in assay [18] it was 34.4%. In addition, the growth in [19] is 9.23% (active).
Turning to `CC(C)(C)C(=O)/C=c1/[nH]c(=O)/c(=C/c2ccccc2O)s1`, the growth in assay [1] was 73.1%; in [2], 76.4%; in assay [3], 71.7%; in assay [4], 46%; in [5], 23.8%; in assay [6], 80.4%. For the same compound, the growth in [7] was 26.8%; in assay [8] it was 44.2%; in [9], 87.3%; in [10] it was 89.1%; in assay [11], 78.6%; in assay [12], 66.4%. In addition, the growth is 58.1% in assay [13]; 62.7% in assay [14]; 61% in assay [15]; 60.6% in assay [16]; 60.1% in [17]; 82.1% in [18]. Besides, the growth in assay [19] was 30.4%.
As for `C=C1C(=O)O[C@H]2[C@H]1CC/C(COC(=O)c1ccc3ccccc3c1)=C\CC[C@@]1(C)O[C@@H]21`, the growth in [1] was 2.6% (active); in [2] it was -82.3% (active); in assay [3], 45%; in [4], -29.2% (active); in assay [5], 8.67% (active); in assay [6] it was -73.3% (active). Further, the growth in assay [7] was -77.3% (active); in [8], -52.7% (active); in assay [9], -85.1% (active); in [10], -71.1% (active); in assay [11], -81.1% (active); in assay [12], -75.8% (active). The growth in assay [13] was -62.3% (active); in assay [14] it was -91% (active); in [15], -41% (active); in [16], 43.1%; in assay [17] it was -94.9% (active); in [18], -24.6% (active). Also, the growth in assay [19] is -58.8% (active).
Turning to `COc1cc2ncnc(Oc3ccc(NC(=O)Nc4ccc(C5(C#N)CCCC5)cc4)c4ccccc34)c2cc1OC`, the growth in assay [1] is 47.6%; in assay [2], 80.3%; in assay [3], 66.7%; in assay [4], 41.5%; in [5] it was 19.3%; in assay [6], -39.8% (active). The growth in assay [7] was 37.8%; in assay [8], 25.6%; in assay [9], -40.7% (active); in [10], 82.5%; in assay [11], 57.7%; in [12], 31.3%. In addition, the growth in assay [13] was 43.6%; in assay [14] it was 14.9%; in assay [15], 27%; in [16] it was 13.7%; in assay [17], 64.7%; in assay [18] it was 94.8%. In addition, the growth in [19] is 47.3%.
Consider `CC(C(=O)O)N1C(N)=NNC1c1ccccc1O` (stereo not drawn), for which the growth was 86.3% in [1]; 84.6% in assay [2]; 82.3% in [3]; 81.5% in assay [4]; 84.7% in [5]; 77.7% in assay [6]. Further, the growth in assay [7] is 74.8%; in assay [8] it was 83.3%; in [9], 104%; in [10], 103%; in [11], 102%; in [12] it was 85.6%. The growth in assay [13] is 76.6%; in assay [14] it was 96.4%; in [15], 84%; in [16] it was 99.3%; in assay [17], 103%; in [18], 87.1%. The growth in assay [19] is 96.9%.
With `CN(C)c1ncc(C#Cc2c(F)cccc2F)c2ccccc12`, the growth was 89.9% in [1]; 89.4% in [2]; 88.5% in assay [3]; 88.1% in assay [4]; 84% in assay [5]; 40.4% in [6]. Besides, the growth in assay [7] was 70.7%; in assay [8] it was 86.5%; in assay [9] it was 105%; in assay [10], 98.7%; in assay [11], 97.4%; in assay [12], 113%. Besides, the growth in assay [13] is 80.2%; in [14], 93.2%; in assay [15], 87.2%; in assay [16], 102%; in assay [17], 94.5%; in [18] it was 99%. For the same compound, the growth in assay [19] is 86.3%.
Regarding `COc1ccccc1S(=O)(=O)Nc1ccc2c3c(cc(-c4cnn(C5CC5)c4)nc13)C(=O)N2C`, the growth is 67.5% in [1]; 79.7% in [2]; 70.7% in [3]; 50.7% in assay [4]; 66.7% in [5]; 40.7% in assay [6]. For the same compound, the growth was 64.6% in [7]; 66.4% in assay [8]; 68.2% in assay [9]; 39.2% in assay [10]; 85.1% in assay [11]; 63.9% in assay [12]. The growth in assay [13] is 52.8%; in assay [14], 89.8%; in assay [15], 84.3%; in [16], 53.7%; in [17], 60.8%; in assay [18], 66.2%. In addition, the growth in [19] was 61.1%.

The record behind these values is PubChem BioAssay (NCI).
